From PubChem BioAssay (NCI)
The panel holds about 79,000 compounds, 15% with a hit somewhere; the sample as a whole holds those more often. Active and inactive are the calls of the source. Rule as the data show it: active = growth inhibition above about 70%; inactive = the rest.

How the values were obtained:
[1] = NCI Yeast Anticancer Drug Screen. Data for the rad52 strain (AID 147);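 also: 0% = growth of vehicle-treated control cultures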; conditions: S. cerevisiae rad52 mutant growth inhibition, stronger effect = higher value
Procedure, shortened: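 Screen used a yeast mutant impaired in DNA repair. After compound exposure, growth was measured. Values reflect inhibition compared with vehicle-treated cells.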

[2] = NCI Yeast Anticancer Drug Screen. Data for the wt1 strain (AID 149);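 also: 0% = growth of vehicle-treated wt1 cultures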; conditions: S. cerevisiae wt1 strain (SPY 50644) growth inhibition, stronger effect = higher value
Procedure, shortened: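 Each compound is tested on wt1 yeast and the loss of growth versus vehicle gives the inhibition value.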

[3] = NCI Yeast Anticancer Drug Screen. Data for the rad50EPP+ strain (AID 151);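 also: 0% = growth of vehicle-treated control cultures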; conditions: S. cerevisiae rad50 mutant strain, stronger effect = higher value
Procedure, shortened: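 Exposing the rad50EPP+ strain to each compound, growth was compared with vehicle-only cultures to give inhibition.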

[4] = NCI Yeast Anticancer Drug Screen. Data for the mgt1 strain (AID 153); conditions: S. cerevisiae mgt1 mutant growth inhibition, stronger effect = higher value
Procedure, shortened: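 Genetically defined yeast (mgt1) treated with compound; inhibition of growth expressed against vehicle-treated controls.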

[5] = NCI Yeast Anticancer Drug Screen. Data for the rad50 strain (AID 155);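 also: 0% = growth of vehicle-only cultures of the same strain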; conditions: S. cerevisiae rad50 strain growth inhibition, stronger effect = higher value
Procedure, shortened: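 Vehicle-treated cultures provide the reference for the growth inhibition reported for compound-exposed, repair-deficient yeast.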

[6] = NCI Yeast Anticancer Drug Screen. Data for the mec2-1 strain (AID 157); conditions: S. cerevisiae mec2-1 strain, stronger effect = higher value
Procedure, shortened: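 Readout is yeast growth inhibition, normalised to vehicle-treated controls, in the mec2-1 strain exposed to compound.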

[7] = NCI Yeast Anticancer Drug Screen. Data for the rad14 strain (AID 159);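 also: 0% = growth of vehicle-treated control cultures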; conditions: S. cerevisiae rad14 strain growth inhibition, stronger effect = higher value
Procedure, shortened: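 Inhibition of growth is reported for a repair-deficient yeast mutant following compound treatment, calculated relative to cultures that received vehicle.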

[8] = NCI Yeast Anticancer Drug Screen. Data for the sgs1 mgt1 strain (AID 161);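 also: 0% = growth of cultures given vehicle only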; conditions: S. cerevisiae sgs1 mgt1 strain, stronger effect = higher value
Procedure, shortened: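 Compounds are added to genetically altered yeast, and growth is compared with cultures given vehicle alone to give percent inhibition.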

[9] = NCI Yeast Anticancer Drug Screen. Data for the CLN2oe strain (AID 163);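 also: 0% = growth of vehicle-only control cultures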; conditions: S. cerevisiae CLN2oe strain, stronger effect = higher value
Procedure, shortened: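 Values reflect how much compound exposure reduced yeast growth, referenced to vehicle-exposed cells. Assay organism is a strain with a defined genetic change affecting cell-cycle control.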

[10] = NCI Yeast Anticancer Drug Screen. Data for the cln2 rad14 strain (AID 165);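 also: 0% = growth equal to vehicle treated cultures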; conditions: S. cerevisiae cln2 rad14 strain, stronger effect = higher value
Procedure, shortened: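 Relative to vehicle controls, growth inhibition of compound-treated cln2 rad14 yeast was recorded.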

[11] = NCI Yeast Anticancer Drug Screen. Data for the bub3 strain (AID 167); conditions: S. cerevisiae bub3 mutant strain, stronger effect = higher value
Procedure, shortened: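 Mutant yeast screening strain plus compound; vehicle-treated cultures serve as the 0% inhibition reference.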

[12] = NCI Yeast Anticancer Drug Screen. Data for the wt2 strain (AID 169); conditions: S. cerevisiae wt2 strain growth inhibition, stronger effect = higher value
Procedure, shortened: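 Values express reduction in yeast growth under compound treatment, referenced to vehicle-treated cells.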

[13] = NCI Yeast Anticancer Drug Screen. Data for the mlh1 strain (AID 171);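 also: 0% = growth of vehicle-treated control cultures of the same strain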; conditions: S. cerevisiae mlh1 strain growth inhibition, stronger effect = higher value
Procedure, shortened: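 Steps: expose the defined-mutant yeast strain to compound; expose a parallel culture to vehicle; measure growth; express compound effect as inhibition relative to the vehicle culture.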

[14] = NCI Yeast Anticancer Drug Screen. Data for the mlh1 rad18 strain (AID 175); conditions: S. cerevisiae mlh1 rad18 strain growth inhibition, stronger effect = higher value
Procedure, shortened: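 Test agents were incubated with a yeast strain of defined genotype (DNA damage repair defect). Inhibition of growth was derived by comparison with vehicle-exposed cultures.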

[15] = NCI Yeast Anticancer Drug Screen. Data for the rad18 strain (AID 177); conditions: S. cerevisiae rad18 mutant growth inhibition, stronger effect = higher value
Procedure, shortened: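 A genetically defined yeast mutant impaired in DNA damage repair was treated with test compounds, then its growth was measured against cultures receiving vehicle alone.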

[16] = at 5.0 µM (retest, dose inferred, filed as 0.5)
[17] = at 50.0 µM (retest, dose inferred, filed as 5.0)

Measured: growth inhibition

Cc1csc(=S)n1OC(=O)NC1CCCCC1
inactive: [1]; at 1.2 µM -54% | [1]; at 3.7 µM 63% | [2]; at 1.2 µM -5% | [3]; at 1.2 µM -23% | [4]; at 1.2 µM 18% | [5]; at 1.2 µM -2% | [6]; at 1.2 µM -11% | [6]; [16] -3% | [7]; at 1.2 µM -8% | [8]; [16] 32% | [9]; at 1.2 µM -6% | [11]; at 1.2 µM 3% | [12]; at 1.2 µM -23% | [13]; at 1.2 µM 8% | [15]; at 1.2 µM -11%
active: [1]; at 11.0 µM 99% | [1]; at 33.0 µM 99% | [1]; at 100.0 µM 99% | [2]; at 3.7 µM 97% | [2]; at 11.0 µM 99% | [2]; at 33.0 µM 100% | [2]; at 100.0 µM 99% | [3]; at 3.7 µM 99% | [3]; at 11.0 µM 99% | [3]; at 33.0 µM 99% | [3]; at 100.0 µM 99% | [4]; at 3.7 µM 99% | [4]; at 11.0 µM 100% | [4]; at 33.0 µM 100% | [4]; at 100.0 µM 99% | [5]; at 3.7 µM 98% | [5]; [16] 94% | [5]; at 11.0 µM 99% | [5]; at 33.0 µM 98% | [5]; [17] 98% | [5]; at 50.0 µM 92.5% | [5]; at 100.0 µM 98% | [6]; at 3.7 µM 93% | [6]; at 11.0 µM 99% | [6]; at 33.0 µM 93% | [6]; [17] 99% | [6]; at 50.0 µM 94.2% | [6]; at 100.0 µM 95% | [7]; at 3.7 µM 96% | [7]; at 11.0 µM 99% | [7]; at 33.0 µM 99% | [7]; at 100.0 µM 98% | [8]; [17] 96% | [8]; at 50.0 µM 93.5% | [9]; at 3.7 µM 99% | [9]; at 11.0 µM 100% | [9]; at 33.0 µM 100% | [9]; at 100.0 µM 100% | [10]; [16] 83% | [10]; [17] 98% | [10]; at 50.0 µM 92.2% | [11]; at 3.7 µM 99% | [11]; [16] 99% | [11]; at 11.0 µM 99% | [11]; at 33.0 µM 100% | [11]; [17] 97% | [11]; at 50.0 µM 91.8% | [11]; at 100.0 µM 99% | [12]; at 3.7 µM 97% | [12]; at 11.0 µM 99% | [12]; at 33.0 µM 99% | [12]; at 100.0 µM 99% | [13]; at 3.7 µM 99% | [13]; at 11.0 µM 100% | [13]; at 33.0 µM 99% | [13]; at 100.0 µM 98% | [14]; [16] 97% | [14]; [17] 98% | [14]; at 50.0 µM 92.1% | [15]; at 3.7 µM 94% | [15]; at 11.0 µM 98% | [15]; at 33.0 µM 98% | [15]; at 100.0 µM 98%

O=C1CC(=O)c2ccccc21
active: [4]; at 100.0 µM 72% | [5]; at 50.0 µM 87.4% | [10]; at 50.0 µM 70.5% | [14]; at 50.0 µM 70% | [15]; at 100.0 µM 74%
inactive: [1]; at 1.2 µM -2% | [1]; at 3.7 µM -1% | [1]; at 11.0 µM 3% | [1]; at 33.0 µM 9% | [1]; at 100.0 µM 50% | [2]; at 1.2 µM 0% | [2]; at 3.7 µM -1% | [2]; at 11.0 µM 0% | [2]; at 33.0 µM 5% | [2]; at 100.0 µM 17% | [3]; at 1.2 µM -3% | [3]; at 3.7 µM -1% | [3]; at 11.0 µM 6% | [3]; at 33.0 µM 18% | [3]; at 100.0 µM 55% | [4]; at 1.2 µM -1% | [4]; at 3.7 µM 0% | [4]; at 11.0 µM 1% | [4]; at 33.0 µM 3% | [5]; at 1.2 µM 4% | [5]; at 3.7 µM 3% | [5]; [16] 3% | [5]; at 11.0 µM -9% | [5]; at 33.0 µM 14% | [5]; [17] 69% | [5]; at 100.0 µM 46% | [6]; at 1.2 µM 1% | [6]; at 3.7 µM 2% | [6]; [16] 1% | [6]; at 11.0 µM 4% | [6]; at 33.0 µM 10% | [6]; [17] 53% | [6]; at 50.0 µM 46.3% | [6]; at 100.0 µM 40% | [7]; at 1.2 µM 0% | [7]; at 3.7 µM 3% | [7]; at 11.0 µM 5% | [7]; at 33.0 µM 12% | [7]; at 100.0 µM 56% | [8]; [16] 3% | [8]; [17] 12% | [8]; at 50.0 µM 59.7% | [9]; at 1.2 µM -9% | [9]; at 3.7 µM -1% | [9]; at 11.0 µM 3% | [9]; at 33.0 µM 1% | [9]; at 100.0 µM 48% | [10]; [16] 0% | [10]; [17] 57% | [11]; at 1.2 µM -2% | [11]; at 3.7 µM -1% | [11]; [16] -4% | [11]; at 11.0 µM 0% | [11]; at 33.0 µM 3% | [11]; [17] 6% | [11]; at 50.0 µM 67.9% | [11]; at 100.0 µM 35% | [12]; at 1.2 µM 0% | [12]; at 3.7 µM 8% | [12]; at 11.0 µM 1% | [12]; at 33.0 µM 5% | [12]; at 100.0 µM 37% | [13]; at 1.2 µM -1% | [13]; at 3.7 µM 0% | [13]; at 11.0 µM 2% | [13]; at 33.0 µM 4% | [13]; at 100.0 µM 65% | [14]; [16] 1% | [14]; [17] 12% | [15]; at 1.2 µM -1% | [15]; at 3.7 µM 2% | [15]; at 11.0 µM 7% | [15]; at 33.0 µM 23%
